Laboratory results: PubChem BioAssay AID1254 (The Scripps Research Institute Molecular Screening Center, 2008)
Hit rate of the full screen: of about 1,200 compounds, about 250 (21%) were called active. Cut-off read from the data, not from the text of the source: active = inhibition above about 20%; inactive = the rest. Only a sample is shown.

Biological target: Neuropeptide Y receptor type 1 (Homo sapiens) (UniProt P25929)
Test: blockers of human NPY-Y1 signalling – HEK293-CNG cells, membrane potential fluorescence, triplicate, confirmation (AID 1254);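 note: 0% = vehicle with agonist plus stimulus and 100% = stimulus alone without agonist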
Conditions: cAMP, at 3.6 µM, active compounds read high, NPY challenge against isoproterenol-raised cAMP

Neuropeptide Y receptor type 1 (Homo sapiens), sequence (P25929 whole entry, looked up): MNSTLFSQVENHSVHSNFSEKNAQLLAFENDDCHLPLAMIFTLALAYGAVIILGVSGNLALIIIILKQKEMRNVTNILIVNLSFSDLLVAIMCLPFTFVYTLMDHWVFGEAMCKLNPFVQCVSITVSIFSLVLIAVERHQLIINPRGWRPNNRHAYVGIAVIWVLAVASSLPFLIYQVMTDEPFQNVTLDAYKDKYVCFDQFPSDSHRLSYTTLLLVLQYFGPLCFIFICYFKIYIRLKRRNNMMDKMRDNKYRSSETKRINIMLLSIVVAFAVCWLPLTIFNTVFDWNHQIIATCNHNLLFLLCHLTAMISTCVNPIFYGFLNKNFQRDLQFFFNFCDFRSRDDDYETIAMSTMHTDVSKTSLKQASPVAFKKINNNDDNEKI

inhibition, active:
Cc1cc(C(C)(C)C)oc1C(=O)N(CC(=O)NC1CCCC1)Cc1ccc(Cl)cc1 25.8%
COc1cc2c(C(=O)N3CCN(C)CC3)c(CSc3ccccc3)n(C)c2cc1Br 20.6%
CCCCCCCCn1c2c(c(=N)c3c1CCC3)CCCC2 64.7%
Cc1ccc2nc(-c3ccccn3)cc(C(=O)Nc3ccc4c(c3)OCO4)c2c1 27%
Oc1ccc(-c2[nH]ncc2-c2nc3ccccc3s2)c(O)c1 53%

inhibition, inactive:
COC(=O)c1ccc(COC(=O)c2c(C)nn(Cc3ccccc3Cl)c2Cl)o1 7.48%
OC(COCCC12CC3CC(CC(C3)C1)C2)CN1CCCCC1 (stereo unspecified) 3.08%
COC(=O)C1=C(Nc2ccc(C)cc2)C=C(C)C(C(=O)OC)C1c1ccc(F)cc1 (stereo unspecified) 19%
CC(C)Cn1cnc2c1c(=O)n(CC(O)c1ccccc1)c(=O)n2CC(C)C (stereo unspecified) -1.75%
Fc1ccc(-c2nnc(CSc3nnc(-c4ccc5c(c4)OCO5)o3)o2)cc1 10.1%
CCc1ccc(CNC(=O)C2CCCN(c3nc4ccccc4o3)C2)cc1 (stereo unspecified) 13.2%
CS(=O)(=O)N1CCCC(C(=O)N2CCOCC2)C1 (stereo unspecified) -0.5%
CCCOC(=O)c1[nH]c2c(c1C)C(=O)CC(c1cccs1)C2 (stereo unspecified) 7.07%
O=S(=O)(O)c1nc2ccccc2n1Cc1ccc(Cl)cc1 5.94%
COc1ccccc1N1CCN(C(=O)CN(Cc2ccc(Cl)cc2)S(C)(=O)=O)CC1 11.6%
c1ccc(-c2ccccc2OCCN2CCCCC2)cc1 4.72%
O=C(CN1CCN(c2ncc(C(F)(F)F)cc2Cl)CC1)Nc1ccc2c(c1)OCO2 12.4%
Cc1ccc(/C=N/NC(=O)COc2ccccc2-c2ccccc2)cc1 11.6%
CC1CN(CCCOc2ccccc2-c2ccccc2)CC(C)O1 (stereo unspecified) 2.5%
O=C(/C=C/c1ccco1)Nc1cccc(-c2nc3ccccc3[nH]2)c1 2.58%
COC(=O)c1ccc(C(NC(=O)OCc2ccccc2)/C(C)=C/[C@@H](C)C(=O)NCc2ccc(OC)c(OC)c2)cc1 (stereo partly specified) 15.9%
COc1ccc(C(=O)CSc2nnc(COc3ccccc3)n2Cc2ccco2)cc1 5.39%
Clc1ccccc1-c1cc(COc2ccc3ccccc3c2)no1 13.6%
CC(Nc1nc(N2CCN(CCO)CC2)nc2ccccc12)c1ccccc1 (stereo unspecified) 4.06%
CCOC(=O)N1CCN(S(=O)(=O)c2ccc(C(=O)Nc3ccc(F)cc3F)cc2)CC1 2.56%
CCS(=O)(=O)n1nc(-c2ccccc2)nc1SCc1ccccc1 13.5%
